Data on four molecules can be found in PubChem BioAssay (Tox21).

A short description of experiment [1]: qHTS assay to identify small molecule agonists of the estrogen related receptor (ERR) signaling pathway (AID 1224820). The procedure, abridged:
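Quantitative HTS of the LOPAC library used NTP ERR reporter cells treated 18 h at 37 C. Signal is luminescence after One-Glo addition and a 30 min room-temperature incubation.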
(Quantitative high-throughput screening tests each substance at several concentrations.)

For experiment [2], the system named is estrogen-related receptor alpha (ERRalpha) with PGC-1alpha coactivator, human. The experiment in a line: qHTS assay to identify small molecule antagonists of the estrogen related receptor signaling pathway with the pleiotropic PPARgamma coactivator (PGC) (AID 1224821; calls by dose curve;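 also: series mostly up to about 46 µM; lower luminescence signal means antagonism of PGC/ERR signalling; nearly all actives have a fitted effect of over 50% in size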). In a few lines:
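Quantitative HTS for antagonism: PGC/ERR cells received compounds after 6 h attachment and were incubated 18 h at 37 C, with luminescence (One-Glo) as the endpoint.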

A short description of experiment [3]: qHTS assay to identify small molecule antagonists of the estrogen related receptor signaling pathway with the pleiotropic PPARgamma coactivator (PGC) cell viability counter screen (AID 1224822; also: series mostly up to about 46 µM). The procedure, abridged: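 Seed PGC/ERR cells (2,000/well); incubate 6 h at 37 C/5% CO2; pin-transfer compounds in DMSO; incubate 17.5 h at 37 C; add CellTiter-Fluor; after 30 min read fluorescence.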

Experiment [4] in a line: qHTS assay to identify small molecule antagonists of the estrogen related receptor (ERR) signaling pathway (AID 1224819; also: potency is read from the fitted curve at half-maximal effect; nearly all actives have a fitted effect of over 50% in size). The procedure, abridged:
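Compounds dissolved in DMSO were pin-transferred onto ERR cells that had been plated 6 h earlier, and cells were then incubated 18 h at 37 C; signal was luciferase luminescence via One-Glo.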

A short description of experiment [5]: qHTS assay to identify small molecule agonists of the estrogen related receptor signaling pathway with the pleiotropic PPARgamma coactivator (PGC) (AID 1224823). Also: potency is read from the fitted curve at half-maximal effect. In a few lines:
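Cell-based luciferase assay in the NTP-supplied PGC/ERR line, 2,000 cells/well; 18 h compound exposure at 37 C, luminescence after One-Glo.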

Results filed as inconclusive are left out. A number with no mark means an inactive call. Calls of active or inactive are those of the source. Unless noted, calls follow the shape of the dose curve; as a rule, active = well fitted curve in the direction sought with a large enough effect in the repeat runs; inconclusive = weak or mixed curves; inactive = no such curve, though single readings can be large; an effect the other way counts as inactive or inconclusive.

As to `COC[C@H]1OC(=O)c2coc3c2[C@@]1(C)C1=C(C3=O)C2CCC(=O)[C@@]2(C)C[C@H]1OC(C)=O` (stereo partly specified), the Potency result in experiment [1], in experiment [2] and in experiment [3] was “inactive” throughout.

With `Clc1ccc(C(c2ccc(Cl)cc2)n2cc[n+](CC(OCc3ccc(Cl)cc3Cl)c3ccc(Cl)cc3Cl)c2)cc1` (stereo unspecified), the Potency in experiment [4] was 19.6 µM (active). The Potency result in experiment [1] and in experiment [5] was “inactive” in each case.

With `CCNC(=O)[C@H]1O[C@@H](n2cnc3c(N)ncnc32)[C@H](O)C1O` (stereo partly specified), the Potency result in experiment [1], in experiment [2] and in experiment [3] was “inactive” each time. Besides, in experiment [5], the Potency is 0.168 µM (active).

On to `CN1CC[C@@]2(C)c3cc(O)ccc3N(C)C12` (stereo partly specified), for which the Potency result in experiment [1] was “inactive”.
